Laboratory results as given in PubChem BioAssay.

Test: basal RPMI8226 mitochondrial membrane potential changes, profiling panel, cell-based, JC-1 fluorescence, 24 h, 100 nL compound (AID 1169); also: test concentration not given here
Settings: RPMI8226 myeloma, JC-1 mitochondrial potential fluorescence, higher = more signal
[N-]=[N+]=NCc1ccccc1[C@@H]1OC(c2ccc(OCCCO)cc2)=N[C@]1(CCS(=O)(=O)c1ccccc1)C(=O)O showed a z-score of -0.178.
Work on CC1CC/C=C\[C@H]2OC34C=CCN(c5ccc(Cl)cc5)C(=O)[C@H]3N(C(C)CO)C(=O)[C@]4(C)C2C(=O)O1 (stereo not given in full) yielded a z-score of -0.0845.
Work on C=CC[C@]1(C(=O)N2CCCCC2)N=C(c2ccc(OCCCO)cc2)O[C@H]1c1ccccc1CN=[N+]=[N-] yielded a z-score of -1.31.
Work on COc1ccc([Si](C)(C)[C@H]2[C@H](CC(=O)N3CCC[C@H]3CO)O[C@@]3(C(=O)N(Cc4ccc(N5CCOC5=O)cc4)c4ccccc43)[C@@H]2C)cc1 yielded a z-score of -1.06.
Cc1cc(C)c(C(O)C2C=CC3C(=O)N(c4ccccc4)C(=O)C3N2Nc2ccccc2F)c(C)c1 (stereo not given) gave a z-score of -0.15.
For CC[C@@H]1O[Si](C(C)C)(C(C)C)c2c1cc(-c1cc(C)c(OC)c(C)c1)nc2-c1ccc(Oc2ccccc2)cc1, the z-score was 0.756.
Work on O[C@@H](Cc1ccccc1)[C@@H](/C=C/C1CC1)N(CC#Cc1ccccc1)Cc1ccccc1Br yielded a z-score of -0.44.
In the case of COC(=O)C/C=C/C[C@]1(O)C(=O)N(C)c2ccccc21, the z-score is reported as -0.838.
Molecule C=CC[C@@]1(C(=O)NCCCOC)N=C(c2ccc(OCCCO)cc2)O[C@@H]1c1ccccc1N=[N+]=[N-] has a z-score of -0.178.
With COC(=O)[C@@H]1N=C(c2ccc(OCCCO)cc2)O[C@@H]1C the z-score was -0.155.
CCCC=C(CCC)[C@@H](NC(=O)c1cccs1)c1ccc(C(=O)OC)cc1 showed a z-score of 0.973.
For COc1cc(NN2C(C(O)c3cc(OC)c(OC)c(OC)c3)C=CC3C(=O)N(C)C(=O)C32)cc(OC)c1OC (stereo not given), the z-score was 0.729.
Work on COc1cc(OC)c(C(O)C2C=CC3C(=O)N(Cc4ccccc4)C(=O)C3N2n2cnnc2)cc1Br (stereo not given) yielded a z-score of -0.345.
C=CCC(OC(C)=O)[C@@H]1[C@@H](N(Cc2cc3ccccc3o2)C(=O)Cc2ccc(F)cc2)c2cc(OCCCO)ccc2N1C(=O)Cc1ccc2ccccc2c1 (stereo not given in full) showed a z-score of -0.311.
COc1ccc(CCNC(=O)[C@@H]2c3ccccc3C(=O)N(C3CCCCC3)[C@H]2c2ccc(CO)cc2)cc1 showed a z-score of -0.726.
For C[N+](C)(C)CCCC[C@@H]1NC(=O)[C@@H]2C[C@H](C(=O)NCCCCCCN)[C@H](c3cccc(OCCO)c3)N2C1=O, the z-score was -0.711.
Molecule O=C1C2C=CC(C(O)C3CC=CCC3)N(Nc3ccccc3)C2C(=O)N1c1ccccc1 (stereo not given) has a z-score of 0.173.
Work on O=C1C2C=CC(C(O)c3ccco3)N(Nc3ccccc3F)C2C(=O)N1c1ccccc1 (stereo not given) yielded a z-score of -0.201.
For COC(=O)c1c(CC[C@@H](CO)NC(=O)N2CCC[C@H]2Cn2cc(C3(O)CCCCC3)nn2)oc(C(C)=O)c1C(=O)OC, the z-score was -0.667.
Molecule C=C(/C(=C/C[C@H](OC(=O)c1ccncc1)c1ccc(CO)o1)c1cnc2ccccc2c1)C(C)C has a z-score of 0.319.
With COCC(=C=CC[C@H](O)c1ccccc1OCCO)C[C@H](O)c1ccccn1 the z-score was -0.471.
Molecule CC(C)c1ccc(NN2C(C(O)c3ccc(F)cc3)C=CC3C(=O)N(c4ccccc4)C(=O)C32)cc1 (stereo not given) has a z-score of 0.282.
CO[C@H]1O[C@H](CO)[C@@H](OC(=O)Nc2ccc3c(c2)OCO3)[C@H](OC(=O)Nc2ccc3c(c2)OCO3)[C@@H]1OC(=O)Nc1ccc2c(c1)OCO2 gave a z-score of -0.538.
Molecule CCCNC(=O)[C@@H]1c2ccccc2C(=O)N(Cc2ccc(OC(F)(F)F)cc2)[C@H]1c1ccc(CO)cc1 has a z-score of 0.432.
With CCOC(=O)C[C@H]1[C@H](OC(=O)c2cc3ccccc3oc2=O)[C@@H](NC(=O)c2ccccc2)c2cc(OCCCO)ccc2N1C(=O)c1ccccc1 the z-score was -0.954.
Work on CCCNC(=O)[C@@]1(C)c2ccccc2C(=O)N(c2ccc(C)cn2)[C@H]1c1ccc(CO)cc1 yielded a z-score of 0.0215.
Work on CC(C)C(O)C1C=CC2C(=O)N(c3ccccc3)C(=O)C2N1Nc1ccccc1 (stereo not given) yielded a z-score of 0.0949.
Molecule CCCCC(CC)C(O)C1C=CC2C(=O)N(c3ccccc3)C(=O)C2N1Nc1ccc(C#N)cc1 (stereo not given) has a z-score of 0.0604.
For COc1ccc(CCNC(=O)[C@@]2(Cc3ccccc3I)c3ccccc3C(=O)N(C3CCCCC3)[C@H]2c2ccc(CO)cc2)cc1, the z-score was -0.184.
With [N-]=[N+]=Nc1ccccc1C[C@@]1(C(N)=O)N=C(c2ccc(OCCCO)cc2)O[C@@H]1c1ccccc1N=[N+]=[N-] the z-score was -1.23.
C=CCN1C(=O)[C@]2(CCS(=O)(=O)c3ccccc3)N=C(c3ccc(OCCCO)cc3)O[C@@H]2c2ccccc21 gave a z-score of -0.156.
NC(=O)NCC#Cc1ccc2c(c1)[C@]1(C(=O)N2)[C@H](c2ccccc2OCCO)N2[C@H](c3ccccc3)[C@H](c3ccccc3)OC(=O)[C@H]2[C@@H]1C(=O)O gave a z-score of 0.689.
In the case of NCCCCCNC(=O)[C@H]1C[C@H]2C(=O)N3CCC[C@H]3C(=O)N2[C@H]1c1cccc(OCCO)c1, the z-score is reported as 0.113.
COc1ccc([Si](C)(C)[C@@H]2[C@@H](CCO)O[C@]3(C(=O)N(Cc4cccc(NC(=O)[C@H](C)O)c4)c4ccccc43)[C@H]2C)cc1 showed a z-score of -1.06.
Molecule CCCCN1CC=CC23O[C@@H]4/C=C\CCCOC(=O)C4[C@H]2C(=O)N(CCO)[C@@H]3C1=O (stereo not given in full) has a z-score of 0.378.
